This note sets out measurements from PubChem BioAssay (NCATS).

One test has as its system 3D7. As to the kind of experiment: qHTS profiling for inhibitors of Plasmodium falciparum proliferation (AID 504749). Note: nearly all actives have a fitted effect of over 60% in size. The following applies: P. falciparum in erythrocytes, SYBR Green DNA, 72 h; series mostly up to 28.7 µM. In outline:
(§1)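 Fluorescence of SYBR Green-bound parasite DNA, read at 485/535 nm, served as the growth measure. Infected erythrocytes were cultured with compound 72 h; artemisinin (0.29 uM) and DMSO wells defined the normalization range.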

For the next test, the system named is CP217. Described as above. The following applies: P. falciparum in erythrocytes, SYBR Green DNA, 72 h; series mostly up to 28.7 µM. The method in brief:
as §1

In another test the test system is CP237. The description is as above. The following applies: P. falciparum in erythrocytes, SYBR Green DNA, 72 h; series mostly up to 28.7 µM. The method in brief:
as §1

In a further test the test system is CP250. Described as above. The following applies: P. falciparum in erythrocytes, SYBR Green DNA, 72 h; series mostly up to 28.7 µM. The method in brief: as §1
The next test concerns CP260. The test is described as above. The following applies: P. falciparum in erythrocytes, SYBR Green DNA, 72 h; series mostly up to 28.7 µM. In outline: as §1
For the next test, the system named is CP265. The test is described as above. The following applies: P. falciparum in erythrocytes, SYBR Green DNA, 72 h; series mostly up to 28.7 µM. In outline:
as §1

In a further test the test system is CP286. The description is as above. The following applies: P. falciparum in erythrocytes, SYBR Green DNA, 72 h; series mostly up to 28.7 µM. In outline:
as §1

The subject of another test is DIV14. Described as above. The following applies: P. falciparum in erythrocytes, SYBR Green DNA, 72 h; series mostly up to 28.7 µM. In outline:
as §1

A further test deals with ECU. The description is as above. The following applies: P. falciparum in erythrocytes, SYBR Green DNA, 72 h; series mostly up to 28.7 µM. The method in brief: as §1
The next test concerns HB3. Described as above. The following applies: P. falciparum in erythrocytes, SYBR Green DNA, 72 h; series mostly up to 28.7 µM. In outline: as §1
The test system of another test is N140. The test is described as above. The following applies: P. falciparum in erythrocytes, SYBR Green DNA, 72 h; series mostly up to 28.7 µM. The method in brief: as §1
Another test relates to P93_24. The test is described as above. The following applies: P. falciparum in erythrocytes, SYBR Green DNA, 72 h; series mostly up to 28.7 µM. The method in brief:
as §1

In the next test the test system is PAD. The description is as above. The following applies: P. falciparum in erythrocytes, SYBR Green DNA, 72 h; series mostly up to 28.7 µM. The method in brief:
as §1

A further test concerns PC15. The description is as above. The following applies: P. falciparum in erythrocytes, SYBR Green DNA, 72 h; series mostly up to 28.7 µM. In outline: as §1
The test system of the next test is SC27B. Described as above. The following applies: P. falciparum in erythrocytes, SYBR Green DNA, 72 h; series mostly up to 28.7 µM. In outline: as §1
A further test has as its system TAB109. Described as above. The following applies: P. falciparum in erythrocytes, SYBR Green DNA, 72 h; series mostly up to 28.7 µM. The method in brief: as §1
The subject of another test is TAB165. The test is described as above. The following applies: P. falciparum in erythrocytes, SYBR Green DNA, 72 h; series mostly up to 28.7 µM. The method in brief:
as §1

The target in test [1] is DNA polymerase iota (Homo sapiens) (UniProt Q9UNA4). As to the kind of experiment: qHTS for Inhibitors of Polymerase Iota: Confirmatory Assay for Cherry-picked Compounds (AID 720496). Note: potency is the fitted concentration of half-maximal effect. The following applies: Pol iota primer extension, TAMRA/BHQ fluorescence. The method in brief:
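10 nM Pol iota + cpd, 15 min RT; start w/ 50 nM (final) TAMRA reporter/BHQ-2 template primer substrate; ex 525/em 598 nm read at 0 and 10 min kinetic.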
(Quantitative high-throughput screening tests each substance at several concentrations.)

Test [2] addresses Fructose-bisphosphate aldolase A (Oryctolagus cuniculus) (UniProt P00883). As to the kind of experiment: qHTS Assay for Inhibitors of Fructose-1,6-bisphosphate Aldolase from Giardia Lamblia: Rabbit FBPA Selectivity (AID 2794). Note: nearly all actives have a fitted effect of over 60% in size. The method in brief:
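Concentration-response qHTS with rabbit FBPA: 10 min RT compound–coupling enzyme preincubation; reaction started by substrate plus AmpLite Red detection; fluorescence at 525/598 nm after 20 min. Final compound range up to 57.5 uM.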

The structures appear in SMILES notation. Inconclusive results are not listed. Some of the results follow. The source made the active and inactive calls. Calls come from the whole dose curve; as a rule, active = well fitted curve in the direction sought with a large enough effect; inconclusive = small, poorly fitted or top-dose-only effect, or another doubt; inactive = no such curve, though single readings can be large; an effect the other way counts as inactive or inconclusive.

Sequence of Fructose-bisphosphate aldolase A (Oryctolagus cuniculus) (P00883 whole entry, looked up): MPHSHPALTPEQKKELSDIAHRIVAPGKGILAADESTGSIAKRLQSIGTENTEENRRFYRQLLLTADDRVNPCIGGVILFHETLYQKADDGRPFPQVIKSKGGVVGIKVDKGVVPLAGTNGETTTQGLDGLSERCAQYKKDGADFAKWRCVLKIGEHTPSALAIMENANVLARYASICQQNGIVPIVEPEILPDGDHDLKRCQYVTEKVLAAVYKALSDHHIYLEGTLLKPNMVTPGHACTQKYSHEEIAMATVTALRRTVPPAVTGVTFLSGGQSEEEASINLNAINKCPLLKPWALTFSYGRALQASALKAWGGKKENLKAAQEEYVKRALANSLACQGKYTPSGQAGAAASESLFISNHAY
Sequence of DNA polymerase iota (Homo sapiens) (Q9UNA4 whole entry, looked up): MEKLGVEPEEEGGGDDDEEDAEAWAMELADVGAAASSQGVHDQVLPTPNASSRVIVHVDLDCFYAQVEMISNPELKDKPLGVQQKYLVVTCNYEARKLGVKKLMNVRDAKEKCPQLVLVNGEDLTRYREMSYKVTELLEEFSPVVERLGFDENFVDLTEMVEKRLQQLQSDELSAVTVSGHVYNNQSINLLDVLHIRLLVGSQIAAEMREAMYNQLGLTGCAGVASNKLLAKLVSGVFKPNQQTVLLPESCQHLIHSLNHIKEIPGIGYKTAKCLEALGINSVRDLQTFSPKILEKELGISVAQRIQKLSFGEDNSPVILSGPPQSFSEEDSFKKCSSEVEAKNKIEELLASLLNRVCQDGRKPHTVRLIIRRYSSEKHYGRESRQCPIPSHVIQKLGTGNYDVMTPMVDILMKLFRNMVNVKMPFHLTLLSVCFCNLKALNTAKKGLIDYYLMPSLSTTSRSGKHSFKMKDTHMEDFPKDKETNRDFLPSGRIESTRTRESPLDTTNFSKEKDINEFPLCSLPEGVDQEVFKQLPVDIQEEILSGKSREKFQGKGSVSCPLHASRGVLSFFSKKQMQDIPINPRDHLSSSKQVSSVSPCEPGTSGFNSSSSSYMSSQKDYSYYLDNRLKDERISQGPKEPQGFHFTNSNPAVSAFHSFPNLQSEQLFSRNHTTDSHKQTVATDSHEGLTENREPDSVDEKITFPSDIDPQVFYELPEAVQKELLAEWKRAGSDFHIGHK

In the case of `Cc1c(C(=O)O)c(O)cc2c1C(=O)c1c(O)c([C@H]3O[C@H](CO)[C@@H](O)[C@H](O)[C@H]3O)c(O)c(O)c1C2=O`, the Potency result in the test on 3D7, in the test with CP217, in the test on CP237, in the test with CP250, in the test on CP260 and in the test with CP265 was “inactive” in each case. The Potency result in the test with CP286, with DIV14, in the test on ECU, in the test on HB3, in the test with N140 and in the test on P93_24 was “inactive” each time. Moreover, the Potency entry with PAD, in the test with PC15, with SC27B, in the test on TAB109 and in the test on TAB165 was “inactive” in each case.
On to `COc1cc([C@H](Cc2ccccc2)NC(C)=O)oc(=O)c1`, for which the Potency in test [1] is 37.7 µM (active).
As for `Oc1[nH]c2ccc(Br)cc2c1N=Nc1nn[nH]n1`, the compound was classed as inactive in test [2].
